Assay outcomes as filed in PubChem.
Only a selection was taken, and hits are over-represented in it overall.
IMPase Li inh – qHTS Assay for Identifying the Cell-Membrane Permeable IMPase Inhibitors: Potentiation with Lithium; AID 1457, 2008; actives 0.35% (n = 210,000); CHO-M1 cells, IP1 TR-FRET (IP-One), carbachol + lithium; Potency, µM (top dose mostly 59.4 µM), inactives show at the highest dose activity, negative = IMPase inhibition, actives largely listed as inhibitors;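 also: IP1 builds up when IMPase is blocked and the TR-FRET signal falls; plate controls were basal vehicle for no effect and high inhibitor control for full effect; nearly all actives have a fitted effect of over 50% in size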
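CHO-M1, 2000 cells/well, 16–30 h culture; cpd + low Li+, 30 min 37C; lysis with d2-IP1/Eu-anti-IP1 Ab, 10 min RT; TR-FRET 665/620 ratio and 620 channel; AC50 via Hill.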
MBNL1-CUG inh – qHTS Assay for Inhibitors of MBNL1-poly(CUG) RNA binding; Muscleblind-like protein 1 (Homo sapiens), Q9NR56; TR-FRET MBNL1-His/biotin-(CUG)12 binding, 665/545 ratio; Potency, µM (titrated, usually from 57.5 µM), for the others: at the top dose activity change, negative = inhibition, actives largely listed as inhibitors; actives 0.036% (n = 280,000); AID 2675, 2010; active = well fitted inhibition curve with a large enough effect in the signal ratio, with a control signal flat, not every such curve was filed as active; inconclusive = small, poorly fitted or top-dose-only effect, or effect the other way, or a change in a side signal; inactive = no such curve, though single readings can be large or run the other way; the % refers to the signal ratio
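TR-FRET readout: Ex 340 nm, 665/545 nm emission ratio, normalized to buffer-only (basal) and MBNL1-(CUG)12 controls. Complex of MBNL1-His with Biotin-(CUG)12, compounds 92 nM–58 uM, incubated 60 min at room temperature.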
NPSR antagonist – qHTS Assay for Antagonists of the Neuropeptide S Receptor: cAMP Signal Transduction. actives 1% (n = 220,000). Potency, µM (titrated, usually from 38.3 µM), inactives show at the highest dose activity change, negative = inhibition, hits mostly inhibitors. CHO-NPSR cells, cAMP TR-FRET, antagonist mode. Q6W5P4; also: nearly all actives have a fitted effect of over 50% in size
Target sequence (Q6W5P4 whole entry, looked up): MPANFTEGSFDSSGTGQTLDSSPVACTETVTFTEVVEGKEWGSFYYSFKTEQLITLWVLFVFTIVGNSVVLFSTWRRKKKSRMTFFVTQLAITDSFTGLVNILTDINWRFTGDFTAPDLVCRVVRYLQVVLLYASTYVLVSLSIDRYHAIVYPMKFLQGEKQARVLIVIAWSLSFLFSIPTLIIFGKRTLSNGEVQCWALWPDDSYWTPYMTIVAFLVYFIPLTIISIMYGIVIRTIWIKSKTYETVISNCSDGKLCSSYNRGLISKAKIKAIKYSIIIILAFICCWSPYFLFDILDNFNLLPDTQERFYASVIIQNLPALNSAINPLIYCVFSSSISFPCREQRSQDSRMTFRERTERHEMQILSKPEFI
Tb PFK block – qHTS Assay to Find Inhibitors of T. brucei phosphofructokinase; ATP-dependent 6-phosphofructokinase (Trypanosoma brucei brucei), O15648; T. brucei PFK, ADP-Glo luminescence; Potency, µM (series often up to 57.5 µM), inactives show at the highest dose activity, negative = inhibition, usual class: inhibitors; actives 0.17% (n = 330,000); AID 485367, 2010;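 also: 0% = uninhibited 1x PFK enzyme wells and -100% = no-enzyme wells; nearly all actives have a fitted effect of over 60% in size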
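Activity is normalized to no-enzyme wells (full inhibition) and 1.25 nM enzyme wells (no inhibition). Reaction: 0.5 mM F6P, 0.1 mM ATP, 45 min RT, ADP-Glo luminescence; concentration-response curves fitted and classed by quality.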
RGS12 GoLoco inh – qHTS Assay for Inhibitors of RGS12 GoLoco Motif Activity (Red Fluorophore). Guanine nucleotide-binding protein G(i) subunit alpha-1 (Homo sapiens), P63096. Gai1:RGS12 GoLoco peptide FP, rhodamine, 10 min. Potency, µM (top dose mostly 61.6 µM), without a hit: at the top dose activity, negative = inhibition, hits mostly inhibitors. actives 0.44% (n = 230,000). AID 880, 2007; active = well fitted inhibition curve with a large enough effect, not every such curve was filed as active; inactive = no such curve, though single readings can be large or run the other way; also: nearly all actives have a fitted effect of over 30% in size
Active calls of the source: *; ? = inconclusive; nt = no result shown; [ ] = another dose, or the depositor's remark. Unless noted, calls follow the shape of the dose curve; as a rule, active = well fitted curve in the direction sought with a large enough effect; inconclusive = small, poorly fitted or top-dose-only effect, or another doubt; inactive = no such curve, though single readings can be large; an effect the other way counts as inactive or inconclusive. Unless noted, % is scaled to controls: 0 for no effect and ±100 for the full control effect; potency is read from the fitted curve at half-maximal effect.

SMILES	IMPase Li inh	MBNL1-CUG inh	NPSR antagonist	Tb PFK block	RGS12 GoLoco inh
COc1cc(/C=C2\SC(c3ccc(C)cc3)=NC2=O)cc(OC)c1O	49%	?	2µM*	-10%	115%
COC/C=C/C1=CC2=CC(=O)C(C)(OC(=O)c3cnc4ccccc4n3)C(=O)C2=CN1c1ccc(CO)cc1 (stereo not drawn)	4%	13%	nt	4.8µM*	9%[14.2 µM]
COc1cc(OC)c(OC)cc1CNC(=O)c1cc(=O)[nH]c2ccccc12	nt	3%	nt	7%	nt
C1CCC(C(CC2CCCCN2)C2CCCCC2)CC1 (stereo not drawn)	21%	13%	13µM*	-1%	10%
COc1ccc(NC(=O)Cc2ccc(Cl)cc2)cc1S(=O)(=O)N1CCCCC1	nt	nt	nt	-4%	nt
Cc1ccc(CCCOC(=O)C[N+]2(C)CCOCC2)cc1	-18%[38.3 µM]	7%	-7%[46.1 µM]	-2%	10µM*
COC(=O)c1ccc(C23CC2(C(NP(=O)(c2ccccc2)c2ccccc2)c2ccccc2)C3)cc1 (stereo not drawn)	9%	nt	nt	nt	1.4µM*
S=c1[nH]nc(-c2cc(-c3ccccn3)nc3ccccc23)o1	nt	15%	-22%	0%	4%
CC[n+]1c(/C=C/C=C/N(C(C)=O)c2ccccc2)sc2ccccc21	47%[38.3 µM]	14%	-20%[46.1 µM]	3%	-177%
COc1cccc(NC(=O)CSc2ncnc3c2oc2ccccc23)c1	11µM*	?	?	-7%	15%
CCCCCCOC(=O)C(C#N)c1nc2ccccc2nc1N1CCN(C)CC1 (stereo not drawn)	12%[38.3 µM]	11%	?	-15%	24%
N#C[C@H](c1ccccc1)N1CCCN([C@@H](C#N)c2ccccc2)C1c1ccccc1O (stereo partly drawn)	-5%	nt	nt	nt	-2%[14.2 µM]
O=C(Nc1ccsc1C(=O)O)c1ccccc1	nt	-11%	nt	9%	nt
COc1ccc(-n2cc(-c3ccc(Br)cc3)[nH]c2=S)cc1	11µM*	3%	-35%	-9%	-4%
NC(=S)N/N=C/c1ccc(-c2ccccc2)o1	-7%	?	-47%	1%	8%
O=C(CCN1C(=O)c2ccccc2C1=O)Nc1ccccc1C(F)(F)F	nt	6%	nt	2%	nt
O=C(CSc1nnc(-c2cccnc2)o1)Nc1nccs1	nt	nt	nt	-19%	nt
COc1ccc2c(c1)O[C@@H](c1ccc3c(c1)OCO3)[C@H](OC(=O)NC1CCCC1)C2=O	5%	nt	nt	nt	0%
COc1ccc(NS(=O)(=O)c2cc(NC(=O)C3CC3)ccc2N2CCCCC2)cc1	11%	-3%	13µM*	7%	7%
CCCCCCOC(=O)C(C#N)c1nc2ccccc2nc1N1CCCCC1 (stereo not drawn)	44%[38.3 µM]	-6%	10µM*	-15%	16%
COc1cc(/C=C2\C(=O)N(c3ccc(NC(C)=O)cc3)N=C2c2ccccc2)ccc1O	4%	5%	-44%	1%	101%
COc1ccc(C(=O)Nc2cccc3c2C(=O)NC3=O)cc1S(=O)(=O)N1CCOCC1	10µM*	16%	?	-11%	15%
COc1cccc2c1C(=O)c1c(O)c3c(c(O)c1C2=O)C[C@](O)(C(=O)CO)C[C@H]3O[C@@H]1C[C@H](N)[C@H](O)[C@H](C)O1	7%	nt	nt	nt	2.2µM*
CCCN(CC1CCCO1)C(=O)CCc1nnc(CCc2ccc(OC)cc2)o1 (stereo not drawn)	nt	-1%	nt	-9%	nt
C[C@H]1C2=C3C(C[C@H]4C(=O)N(c5ccccc5)C(=O)[C@H]4[C@H]3[C@@]3(Cc4ccccc4)C(=NCCc4c[nH]c5ccccc45)OC(=O)N3C2=O)[C@H]2C(=O)N(c3ccccc3)C(=O)[C@H]21 (stereo partly drawn)	-2%	nt	nt	nt	4%
O=C(c1ccc(Cl)cc1)c1nnc(-c2ccncc2)o1	10µM*	?	-15%[46.1 µM]	2%	2%
CCOC(=O)c1cccc(NC(=O)c2cncc(Br)c2)c1	3%	-10%	-4%	8%	-3%
